Source: PubChem BioAssay
LGR2 inh – Drosophila LGR2 receptor signaling inhibition; HEK293 LGR2, CRE-luciferase, bursicon-stimulated, 4 h; inhibition, % at 9.99 µM; 380,000 tested, 0.35% active; AID 720647;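 active means drop in luminescence signal, shown as inhibition above about 50% in the replicate tests, limit read from the data, passing the limit was not always enough; inconclusive means probably only some replicates passing the limit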;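 further: agonist challenge used bursicon conditioned medium at about half maximal strength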
EWS-Fli inh – EWS/Fli transcriptional activity inhibition; A673 NR0B1-luciferase reporter, viability-normalised; inhibition, % at 12.6 µM; 350,000 tested, 0.67% active; AID 651661;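 active means mean inhibition of at least 50% after viability correction, with every replicate also passing that limit; inconclusive means mean reaches 50% but only one of two replicates passes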;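 further: firefly luciferase signal divided by Alamar Blue viability fluorescence both relative to DMSO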
EBV LMP1 NFkB – inhibitors of Epstein-Barr LMP1-induced NF-kappaB reporter. LMP1-induced NF-kappaB luciferase reporter cells, luminescence. 350,000 tested, 0.69% active. inhibition, % at 12.5 µM; in the data active means inhibition above about 41%; inconclusive means no clear call, values can overlap the other calls;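 further: 0% = neutral control wells and 100% = reference inhibitor control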
TROY NFkB inh – TROY signaling inhibition | Q293 LMP1-TROYcd NF-kB luciferase reporter, 4 h | inhibition, % at 10 µM | 360,000 tested, 0.98% active;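 active means compounds whose plate-normalised and pattern-corrected inhibition of the luciferase reporter signal at the single screening dose is 50% or more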
TWEAK-Fn14 inh – inhibitors of TWEAK-Fn14 interaction signaling; TWEAK-stimulated Fn14 reporter cells, luciferase luminescence, 8 h; inhibition, % at 10 µM; 360,000 tested, 2% active; AID 1159606; in the data active means inhibition above about 50%
An asterisk follows results filed as active; ? = inconclusive; / = no result shown. Shown are actives, neighbours in structure and some others; about 2.5% of the full set was active somewhere.

SMILES | LGR2 inh | EWS-Fli inh | EBV LMP1 NFkB | TROY NFkB inh | TWEAK-Fn14 inh
C[C@H]1CN([C@@H](C)CO)C(=O)Cc2cc(N(C)C)ccc2O[C@H]1CN(C)Cc1ccccc1 | -8 | -14 | / | / | /
O=[N+]([O-])c1ccc(/C=C/c2ccc3cccc(O)c3n2)cc1 | -43 | -70 | 7 | 41 | -27
C=C(C(=O)c1ccccc1)C(C)CC(=O)c1ccccc1 (configuration not stated) | 11 | / | -7 | -19 | 63*
COc1ccc(C(=O)Nc2ccc3ccccc3n2)c(OC)c1OC | 89* | 55* | 15 | 72* | 88*
C[C@H]1CN([C@@H](C)CO)C(=O)c2cc(-c3ccc(C#N)cc3)cnc2O[C@H]1CN(C)C(=O)Nc1ccc(C(F)(F)F)cc1 | -3 | -7 | / | / | /
C#CCOCCOCCOCCNc1nc(N2CCN(C(=O)CCCCCCCCCCNC(=O)[C@@H](CCC(=O)O)n3cc(CCCCCN)nn3)CC2)nc(N2CCN(C(=O)CCCCCCCCCCNC(=O)[C@H](CCCCN)n3cc(C[C@@H](C)CC)nn3)CC2)n1 | / | / | 2 | 13 | -5
Cc1ccc(-c2noc(CCC(=O)NCC3CCCO3)n2)cc1 (configuration not stated) | / | / | 7 | -26 | 15
C[C@@H]1CN([C@@H](C)CO)C(=O)c2cc(NC(=O)NC3CCCCC3)ccc2O[C@@H](C)CCCCO[C@@H]1CN(C)S(=O)(=O)c1cccs1 | -10 | 10 | / | / | /
CCc1ccc(OCC(=O)Nc2ccc(-c3nc4ccccc4o3)c(O)c2)cc1 | / | / | -49 | -58 | -2
Cc1c(/C(O)=C2\C(=O)C(=O)N(CCCN(C)C)C2c2cccs2)cnn1-c1ccccc1 (configuration not stated) | 3 | -12 | 3 | 66* | 59*
Cc1ccc(CN2CC(=O)N3[C@H](C2)[C@@H](c2ccc(Br)cc2)[C@@H]3CO)cc1 | -2 | -3 | / | / | /
COC(=O)C[C@@H]1CC[C@@H](NC(=O)Nc2ccc(C(F)(F)F)cc2)[C@H](CO)O1 | -1 | -32 | / | / | /
CCC(C)NS(=O)(=O)c1ccc(S(=O)(=O)N(CCc2ccc(OC)c(OC)c2)Cc2cccs2)cc1 (configuration not stated) | 20 | 16 | 13 | 31 | 55*
CCOC(=O)N1CCN(C(=O)C2CC(=O)N(Cc3ccc(OC)cc3)C2)CC1 (configuration not stated) | / | / | -3 | / | 72*
COc1ccc2cc(CN(CC3CCCO3)C(=O)Nc3ccccc3OC)c(=O)[nH]c2c1 (configuration not stated) | 14 | 43 | 49* | -4 | 16
COc1ccc(-c2cc3nc(C)cc(N)n3n2)cc1 | / | / | 40 | 10 | 60*
COc1ccc(NC(=O)c2cc(-c3cc(C)cc(C)c3O)n[nH]2)cc1Cl | / | / | -12 | 64* | 82*
COc1cccc(CNC(=O)c2cc3c(C)nc4ccccc4c3o2)c1 | 8 | 13 | 18 | 44 | 52*
COc1ccc(-c2csc(N3C(=O)CNC3=S)n2)cc1 | 10 | / | -4 | 21 | 61*
O=C(CCN1CCCCC1)N[C@@H]1C=C[C@H](CC(=O)N2CCC(Cc3ccccc3)CC2)O[C@H]1CO | -3 | -4 | / | / | /
COc1cccc2cc(C(=O)NCc3ccco3)c(=Nc3ccc(C(=O)O)cc3)oc12 | -4 | -13 | 0 | 42 | 71*
COc1ccc(NC(=O)N(C)C[C@@H]2Oc3ccc(NC(=O)Cn4cnnn4)cc3C(=O)N([C@H](C)CO)C[C@H]2C)cc1 | 15 | -5 | / | / | /
Cc1ccc(S(=O)(=O)c2c(N)n(NC(=O)c3ccccc3C)c3nc4ccccc4nc23)cc1 | / | / | 7 | -39 | 14
O=C(C[C@H]1CC[C@@H]2[C@H](COC[C@@H](O)CN2C(=O)c2cnccn2)O1)NCc1ccc(Oc2ccccc2)cc1 | 0 | / | / | / | /
CCOC(=O)C1=C(O)/C(=C/c2ccc(-c3ccccc3C(=O)O)o2)SC1=Nc1ccc(C)cc1 | 12 | 1 | -5 | 2 | 58*
SMILES | LGR2 inh | EWS-Fli inh | EBV LMP1 NFkB | TROY NFkB inh | TWEAK-Fn14 inh
Fc1ccc(NC(=S)NCc2ccccc2)cc1 | -10 | 18 | -1 | 13 | 107*
CN(C)CCCn1c(SCC(=O)N2c3ccccc3Sc3ccccc32)nc2ccccc2c1=O | -10 | 54* | -7 | -7 | -15
O=C(COc1ccc(C(=O)c2ccc(F)cc2)cc1)Nc1cccc(S(=O)(=O)N2CCOCC2)c1 | 11 | 9 | 16 | 54* | 57*
Nc1ccc2nc(CCc3ccccc3)[nH]c2c1 | -22 | -62 | 59* | -29 | -10
O=C(O)c1ccc(N/N=C/c2cn(Cc3ccccc3F)c3ccccc23)cc1 | -57 | -68 | -19 | 31 | 33
COC(=O)c1ccc(C(=O)N(Cc2ccccc2)c2ccccc2)cc1 | 6 | / | -5 | -6 | -1
